Assay outcomes as filed in PubChem BioAssay.
The full list was thinned out, with hits kept by preference.
HT1080 IDH1KD tx: kills HT-1080 cells with IDH1 knockdown | HT-1080 IDH1 knockdown viability, ATP luminescence, 48 h | Potency, µM (doses to about 46.1 µM), most hits filed as cytotoxic | hit rate 2% among 360,000 | AID 686971
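After a 2 h attachment period, IDH1KD HT-1080 cells took pin-transferred compound for 48 h at 37 °C; ATP-based luminescence after 10 min room-temperature reagent incubation reported viability.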
TDP1 cell CPT: growth inhibition of DT40 Tdp1-/-;hTDP1 cells with camptothecin (screen for TDP1 inhibitors); chicken DT40 Tdp1-/-;hTDP1 cells + 20 nM CPT, ATP luminescence, 48 h; Potency, µM (series often up to 46.2 µM), actives largely listed as inhibitors; hit rate 12% among 420,000; AID 686979; also: nearly all actives have a fitted effect of over 55% in size
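Cell growth measured by CellTiter-Glo luminescence after a minimum 48 h, 37 C compound exposure with 20 nM CPT in Tdp1-knockout DT40 cells stably expressing hTDP1, seeded 400/well; qHTS titration format.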
IL-1B inflam inh: blocks inflammasome-driven IL-1 beta release | hit rate 4.7% among 360,000 | AID 743279 | activity change, % at 57.5 µM | THP-1 LPS/ATP IL-1B secretion, AlphaLISA, 16 h; hits give low values; in the data active = activity change below about -50%; inconclusive = mostly about -30% to -49%
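THP-1 cells pretreated 1 hr with compounds (up to 57.5 uM final), then stimulated with LPS (250 ng/mL final) plus ATP (1.25 mM final); secreted IL-1B measured by AlphaLISA after 16 hr, decreased signal indicating inhibition.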
HT1080NT lethal: kills 2HG-producing HT-1080-NT fibrosarcoma cells | hit rate 1.6% among 360,000 | HT-1080-NT fibrosarcoma viability, CellTiter-Glo ATP luminescence, 48 h | AID 686970 | Potency, µM (highest dose often 46.1 µM), usual class: cytotoxic;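 also: NT is the 2HG producing partner of a matched IDH1 knockdown line; nearly all actives have a fitted effect of over 55% in size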
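Fibrosarcoma NT cells, 750 per well in 5% FBS RPMI, were exposed to compound for 48 hours. Viability: CellTiter-Glo luminescence.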
DT40 TDP1 no CPT: qHTS for Inhibitors of human tyrosyl-DNA phosphodiesterase 1 (TDP1): qHTS in cells in absence of CPT. DT40 Tdp1-/- hTDP1 cells, no CPT, ATP luminescence, 48 h. Potency, µM (doses to about 46.2 µM), hits mostly inhibitors. hit rate 15% among 420,000; also: nearly all actives have a fitted effect of over 55% in size
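Chicken DT40 Tdp1-/- cells complemented with human TDP1, screened without camptothecin (DMSO vehicle only), 400 cells/well. Compounds pin-transferred, cells incubated at 37 °C for at least 48 hr. Growth read as ATP-dependent luminescence (CellTiter-Glo, 30 min at RT).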
ALOX12 inh: inhibitors of human 12S-lipoxygenase ALOX12. purified 12hLO, xylenol orange hydroperoxide absorbance. P18054. Potency, µM (titrated, usually from 108 µM), usual class: inhibitors. hit rate 1.1% among 580,000. AID 1671190
Target sequence (P18054 whole entry, looked up): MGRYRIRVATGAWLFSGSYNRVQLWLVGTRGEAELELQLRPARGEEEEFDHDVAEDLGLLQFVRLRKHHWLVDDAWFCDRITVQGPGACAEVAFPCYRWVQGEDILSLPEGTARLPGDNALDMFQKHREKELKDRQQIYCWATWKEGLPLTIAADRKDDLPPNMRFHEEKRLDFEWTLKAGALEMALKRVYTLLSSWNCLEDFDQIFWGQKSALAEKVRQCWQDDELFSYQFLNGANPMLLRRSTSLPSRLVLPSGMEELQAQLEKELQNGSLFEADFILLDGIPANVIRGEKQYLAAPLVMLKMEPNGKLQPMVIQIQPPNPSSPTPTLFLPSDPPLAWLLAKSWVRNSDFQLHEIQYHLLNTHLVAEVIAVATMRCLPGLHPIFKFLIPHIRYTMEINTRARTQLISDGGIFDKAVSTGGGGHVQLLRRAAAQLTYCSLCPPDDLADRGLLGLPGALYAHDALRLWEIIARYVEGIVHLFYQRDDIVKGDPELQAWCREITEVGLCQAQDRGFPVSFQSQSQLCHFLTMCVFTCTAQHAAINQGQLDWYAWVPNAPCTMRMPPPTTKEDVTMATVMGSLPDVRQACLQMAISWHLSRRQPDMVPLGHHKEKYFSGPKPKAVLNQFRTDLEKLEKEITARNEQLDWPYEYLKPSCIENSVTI
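Purified human 12hLO at 150 nM in 25 mM Hepes, 0.01% Triton X-100, pH 7.0, preincubated 15 min at room temperature with compound. Reaction started with 40 uM arachidonic acid, 30 min at room temperature. Hydroperoxide measured by Fe-xylenol orange, 573/405 nm absorbance ratio.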
Numbers stand for hits; . = inactive; ? = inconclusive; / = no result shown; ! = not confirmed by another sample; [ ] = remark or other dose. Unless noted, calls follow the shape of the dose curve; as a rule, active = well fitted curve in the direction sought with a large enough effect; inconclusive = small, poorly fitted or top-dose-only effect, or another doubt; inactive = no such curve, though single readings can be large; an effect the other way counts as inactive or inconclusive.

SMILES | HT1080 IDH1KD tx | TDP1 cell CPT | IL-1B inflam inh | HT1080NT lethal | DT40 TDP1 no CPT | ALOX12 inh
Cc1ccc(Nc2cc(C)nc3c(C)c(C)ccc23)cc1 | / | / | / | / | / | .
CC[n+]1c(/C=C/c2cc([N+](=O)[O-])ccc2O)ccc2ccccc21 | . | ? | . | . | 23.1µM | ?
CCOc1ccc(N2C(N)=NC(N)=NC2(C)C)cc1 | 10µM | ? | . | ? | 6.5µM | .
O=C(c1ccc2c(c1)N(Cc1ccc(F)cc1)C(=O)c1ccccc1S2(=O)=O)N1CCC(Cc2ccccc2)CC1 | / | 5.8µM | / | / | 5.2µM | .
CCOC(=O)C1CCCN(C(=O)Cn2nc(Cc3cccnc3)c3ccccc3c2=O)C1 (centres undefined) | . | . | . | . | . | .
CCOc1cc2c(cc1OCC)CN(CC(=O)Nc1ccccc1C(=O)NC1CC1)CC2 | . | ? | . | .[9.24 µM] | . | .
C=C1CC(Cn2cc(Br)c(=O)[nH]c2=O)(c2ccc(-c3ccccc3)cc2)OC1=O (centres undefined) | 1.64µM | 0.0326µM | . | 2.31µM | 0.0259µM | ?
OC[C@@H]1CN(Cc2ccc(F)cc2)C[C@H](n2cnc3c(NC4CC4)ncnc32)O1 | . | ? | . | . | . | .
O=S(=O)(NC1CCN(S(=O)(=O)c2ccc(C(F)(F)F)cc2)CC1)c1cccs1 | / | / | / | / | / | .
O=C(NC(CC1=CCCCC1)c1ccccc1)C(F)(F)F (centres undefined) | / | / | / | / | / | .
COCCCN1C(=O)C(=O)/C(=C(/O)c2ccc(C)cc2)C1c1ccccc1 (centres undefined) | . | . | . | . | . | 7.1µM
COc1ccc(C(=O)N2CCc3ccc(C(=O)NCc4ccncc4)cc32)cc1 | / | / | / | / | / | .
CC(=O)c1cc(-c2ccccc2)n(CC(=O)NCc2ccccc2C)c1C | / | ? | / | / | . | .
C/C(=N\NC(=O)c1nnn(-c2nonc2N)c1-c1ccc2c(c1)OCO2)c1cccs1 | . | 1.6µM | . | . | ? | .
Cc1cnc(C(=O)Nc2ccc(C)c(S(=O)(=O)N(C)C)c2)cn1 | . | ? | . | . | 15µM | .
CCCC[C@H]1COCCS(=O)(=O)N1Cc1cccc(F)c1 | . | ? | . | . | 13µM! | .
Cc1ccc(-c2c(C(=O)N/N=C/c3c[nH]c4ccccc34)nnn2-c2nonc2N)cc1 | . | ? | . | . | 16µM | .
Cc1oc2ncnc(N3CCOCC3)c2c1C(=O)Nc1ccc(C(C)C)cc1 | / | / | / | / | / | .
Oc1ccc(C[C@H]2CN([C@@H](Cc3ccc(O)cc3)CN3CCC[C@@H]3CN3C(=S)NC[C@@H]3Cc3ccccc3)C(=S)N2CC2CCCCCC2)cc1 | 16.4µM | 16.4µM | -51.2 | 11.6µM | 23.1µM | ?
CCOC(=O)C1=C(CP(=O)(c2ccccc2)c2ccccc2)NC(=O)NC1c1ccc(OC)cc1 (centres undefined) | . | . | . | . | . | .
CCN(CC)c1ccc(NC(=O)c2sc3ccccc3c2Cl)cc1 | / | 20.6µM | / | / | 20.6µM | .
CC1(C(=O)Nc2ccc(F)c(Cl)c2)Cc2c(-c3ccccc3)ccnc2O1 (centres undefined) | ? | ? | . | ? | ? | ?
O=C1CCCC/C=C\C[C@H](CC(=O)N(CCO)Cc2ccccc2)C(=O)N2CCC[C@@H]2CO1 | . | 16µM | . | . | ? | .
CCCCCN(C(=O)CCC(=O)OCc1ccc(C(C)C)cc1)c1c(N)n(CCCC)c(=O)[nH]c1=O | . | 23µM | . | . | 16µM | .
CCN(c1ccccc1)S(=O)(=O)c1cc(C(=O)NCC(c2ccco2)N2CCCCC2)ccc1C (centres undefined) | . | ? | -79 | . | ? | .
SMILES | HT1080 IDH1KD tx | TDP1 cell CPT | IL-1B inflam inh | HT1080NT lethal | DT40 TDP1 no CPT | ALOX12 inh
CCCCN(C)CCNC(=O)c1cc2c(-c3cccc(OC)c3)nn(C)c2s1 | 23µM | ? | -87 | 18µM | 21µM | .
Cc1ccc(NC(=O)CSc2nc(N)c3cc4c(nc3n2)CCCC4)cc1 | ? | 16µM | . | ? | ? | .
COc1ccc(C(=O)CC(=O)C(=O)Nc2ccc(OC)c(Cl)c2)cc1 | . | . | . | . | ? | .
COc1ccc(NC(=O)COc2ccccc2)cc1Cl | . | . | . | . | . | .
CCc1ccc2occ(CC(=O)Nc3sc4c(c3C(=O)OC)CCC4)c2c1 | / | 13µM | / | / | 18µM | .
CCC(C)[C@H]1COCCS(=O)(=O)N1Cc1ccccc1F (some centres undefined) | . | ? | . | . | ? | .
O=C1N(Cc2cccc(Cl)c2)C[C@@H]2C[C@@H](c3cccc4ncccc34)N3CCC[C@@]123 | . | 23.1µM | -74.1 | . | 23.1µM | ?
COc1ccc(OC)c(NC(=O)[C@H]2C[C@H]([C@@H](C)O)N[C@]23C(=O)Nc2c(C)cc(Cl)cc23)c1 | / | / | / | / | / | .
COc1ccc(CNc2ncncc2-c2ccc(N(C)C)cc2)c(OC)c1 | / | 18µM | / | / | ? | .
O=C(Nc1nnc(-c2ccccc2)o1)c1cc(Cl)sc1Cl | . | 7.3µM | . | . | 9.2µM | .
COc1ccc(NC(=O)Cn2c(=O)n(CCCC(=O)NCc3ccccc3OC)c(=O)c3ccccc32)cc1Cl | / | ? | / | / | . | .
